Assay results: PubChem BioAssay (NCATS)
Several values for one entry are separate records, joined by “and”; a condition that tells them apart may be missing. Equal entries are not always repeated. Records with an inconclusive call do not appear. Where a call stands in place of a potency, no number is given. Some structures have more than one record in an assay (separate samples or runs), and their calls can disagree. Activity calls are given as the source filed them. The call rests on the fitted dose curve; in most records, active means well fitted curve in the direction sought with a large enough effect; inconclusive means small, poorly fitted or top-dose-only effect, or another doubt; inactive means no such curve, though single readings can be large; an effect the other way counts as inactive or inconclusive.

Assays:
[1] = Primary qHTS for inhibitors of nuclear receptor binding SET domain protein 2 (NSD2) in an isogenic RCH-ACV NSD2 p.E1099K mutant (9B) (AID 1645876); further: nearly all actives have a fitted effect of over 70% in size; further: potency means the concentration at half of the fitted maximal effect
[2] = Primary qHTS for inhibitors of nuclear receptor binding SET domain protein 2 (NSD2) in an RCH-ACV wild type WT cells (2C) (AID 1645877); further: nearly all actives have a fitted effect of over 70% in size; further: potency means the concentration at half of the fitted maximal effect
[3] = biological target: Catechol O-methyltransferase (Homo sapiens) (UniProt P21964); test: Confirmatory Screen for Target Class Profiling of Small Molecule Inhibitors of Methyltransferases (AID 1745852); details: MTase-Glo luminescence, SAH detection, recombinant enzyme; measured here: COMT max response; stronger effect = lower value
Chain of Catechol O-methyltransferase (Homo sapiens) (P21964 whole entry, looked up): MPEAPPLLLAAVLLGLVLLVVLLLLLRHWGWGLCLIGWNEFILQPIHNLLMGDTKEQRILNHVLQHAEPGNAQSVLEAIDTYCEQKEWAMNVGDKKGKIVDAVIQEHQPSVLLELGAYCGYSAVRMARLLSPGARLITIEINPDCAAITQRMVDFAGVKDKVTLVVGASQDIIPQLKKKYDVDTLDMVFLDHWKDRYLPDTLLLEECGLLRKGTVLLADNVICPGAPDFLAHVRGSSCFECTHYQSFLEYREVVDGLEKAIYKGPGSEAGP

[4] = biological target: Guanidinoacetate N-methyltransferase (Homo sapiens) (UniProt Q14353); test: as above; details: activity change, negative = inhibition: at 57.3 µM (top of the series) unless noted
[5] = biological target: Nicotinamide N-methyltransferase (Homo sapiens) (UniProt P40261); test: as above; details: MTase-Glo luminescence, SAH detection, recombinant enzyme; measured here: NNMT max response; stronger effect = lower value
Chain of Nicotinamide N-methyltransferase (Homo sapiens) (P40261 whole entry, looked up): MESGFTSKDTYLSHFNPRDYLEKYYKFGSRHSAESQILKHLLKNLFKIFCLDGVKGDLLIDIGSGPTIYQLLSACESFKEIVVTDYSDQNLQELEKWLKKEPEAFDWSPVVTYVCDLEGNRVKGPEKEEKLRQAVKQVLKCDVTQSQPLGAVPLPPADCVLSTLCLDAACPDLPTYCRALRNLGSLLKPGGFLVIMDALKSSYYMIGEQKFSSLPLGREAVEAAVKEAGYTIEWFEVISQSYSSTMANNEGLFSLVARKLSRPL

C/C=C(\C)C(=O)O[C@@H]1CC2[C@@H](CC=C3C[C@@H](O[C@H]4C[C@H](OC)[C@H](O[C@H]5C[C@H](OC)[C@H](O[C@H]6C[C@H](OC)[C@H](O[C@H]7C[C@@H](OC)[C@H](O[C@@H]8O[C@H](CO)[C@@H](O)[C@H](O)[C@H]8O)[C@@H](C)O7)[C@@H](C)O6)[C@@H](C)O5)[C@@H](C)O4)CC[C@@]32C)[C@@]2(O)CC[C@H](C(C)=O)[C@@]12C (stereo partly specified)
activity change, negative = viability loss [1]: -12.3% [at 9.23 µM] (inactive)
activity change, negative = cell killing [2]: -18.8% [at 9.23 µM] (inactive)

O=C(C1CC1)N1CC[C@@H](Cc2n[nH]c(=O)n2-c2ccc(-c3ccc4occc4c3)cc2)C1
Potency [1]: inactive and 16.6 µM (active)
Potency [2]: inactive and 18.6 µM (active)

O=C(O)c1n[nH]c2c1C[C@H]1C[C@@H]21
Potency [1]: inactive
Potency [2]: inactive

O=S(=O)(NC1CCNCC1)c1cc(S(=O)(=O)c2ccccc2)ccc1C(F)(F)F
Potency [1]: inactive
Potency [2]: inactive

CC(=O)N[C@H]1[C@H](O[C@H]2CC[C@@]3(C)C(CC[C@]4(C)C3CC=C3C5CC(C)(C)CC[C@]5(C(=O)O)[C@H](O[C@@H]5O[C@H](CO)[C@@H](O)[C@H](O)[C@H]5O)C[C@]34C)C2(C)C)O[C@H](CO[C@@H]2OC[C@H](O)[C@H](O)[C@H]2O[C@@H]2OC[C@@H](O)[C@H](O)[C@H]2O)[C@@H](O)[C@@H]1O (stereo partly specified)
activity change, negative = viability loss [1]: -9.03% [at 9.23 µM] (inactive)
activity change, negative = cell killing [2]: -14.8% [at 9.23 µM] (inactive)

NCc1ccc(OCCCc2sc(-c3ccc4c(c3)/C(=N/Nc3nc5ccccc5s3)CCC4)nc2C(=O)O)cc1
Potency [1]: inactive
Potency [2]: 5.15 µM (active)

CC(C)C(=O)O[C@@H]1[C@@H](O)[C@@H](O[C@H]2O[C@H](CO)[C@@H](O)[C@H](O)[C@H]2O)O[C@H](CO)[C@H]1O
Potency [1]: inactive
Potency [2]: inactive

CC(=O)Oc1cc2c(s1)CCN([C@H](C(=O)C1CC1)c1ccccc1F)C2
Potency [1]: inactive
Potency [2]: inactive

O=C1NC(Cc2ccc(O)cc2)C(=O)N2CCCC12 (stereo unspecified)
Potency [1]: inactive
Potency [2]: inactive

CC(=O)O[C@H](C[C@@H](C)[C@H]1C(=O)[C@H](O)[C@@]2(C)[C@@H]3CCC4C(C)(C)[C@@H](O[C@@H]5OC[C@H](O)[C@H](O)[C@H]5O)CC[C@@]45C[C@@]35CC[C@]12C)[C@@H]1OC1(C)C (stereo partly specified)
Potency [1]: inactive
Potency [2]: inactive

COC(=O)[C@@]1(O)C=CC[C@@H]2[C@@]3(C)C[C@@H](c4ccoc4)OC(=O)[C@H]3CC[C@]21C
Potency [1]: inactive
Potency [2]: inactive

CC12CCC3c4ccc(O)cc4CCC3C1CCC2OC1OC(C(=O)O)C(O)C(O)C1O (stereo unspecified)
Potency [1]: inactive
Potency [2]: inactive

CC1(CO)CC[C@]2(C(=O)O[C@@H]3O[C@H](CO)[C@@H](O)[C@H](O)[C@H]3O)CC[C@]3(C)C(=CCC4[C@@]5(C)C[C@H](O)[C@H](O[C@@H]6OC[C@@H](O)[C@H](O)[C@H]6O)[C@@](C)(CO)C5CC[C@]43C)C2C1 (stereo partly specified)
activity change, negative = viability loss [1]: 1.64% [at 9.23 µM] (inactive)
outcome [2]: inactive [at 9.23 µM]
activity [3]: -56.9%
activity change, negative = inhibition [4]: 0.83% [at 19.1 µM]
activity [5]: 2.23%

CC(C)(O)C1CC=C(C(=O)OCC2OC(Oc3c(O)cc(C(=O)O)cc3O)C(O)C(O)C2O)CC1 (stereo unspecified)
Potency [1]: inactive
Potency [2]: inactive
activity [3]: -71.8%
activity change, negative = inhibition [4]: -3.66% [at 29.8 µM]
activity [5]: -2.85%

COc1cc(C2Oc3c(OC)cc(/C=C/C(=O)OC[C@H]4O[C@@H](OC(C)(C)C(=O)O)[C@H](O)[C@@H](O)[C@@H]4O)cc3C2CO)ccc1O (stereo partly specified)
Potency [1]: inactive
Potency [2]: inactive
activity [3]: -69.3%
activity change, negative = inhibition [4]: -2.88% [at 19.1 µM]
activity [5]: -0.56%

CN1CCC(c2c[nH]c3ccc(NC(=O)c4ccc(F)cc4)cc23)CC1
Potency [1]: inactive
Potency [2]: inactive
activity [3]: -8.83%
activity change, negative = inhibition [4]: -10.4%
activity [5]: -3.82%

CC(=O)c1c(O)cc2c(c1C)C(=O)CC(O)C2 (stereo unspecified)
Potency [1]: inactive
Potency [2]: inactive

O=C(O)CCc1cccc(O[C@@H]2O[C@H](CO)[C@@H](O)[C@H](O)[C@H]2O)c1O
Potency [1]: inactive
Potency [2]: inactive
activity [3]: -71.6%
activity change, negative = inhibition [4]: 0.429%
activity [5]: 0.392%

CC(CCC1C(C(=O)O)=CC(=O)CC1(C)C)O[C@@H]1O[C@H](CO)[C@@H](O)[C@H](O)[C@H]1O (stereo partly specified)
Potency [1]: inactive
Potency [2]: inactive
activity [3]: -82.7%
activity change, negative = inhibition [4]: -6.33%
activity [5]: -5.15%

CC(C)(O)/C=C1/C(=O)C(C)(C)C(=O)C(C)(C)C1(O)O[C@@H]1O[C@H](COC(=O)c2cc(O)c(O)c(O)c2)[C@@H](O)[C@H](O)[C@H]1O (stereo partly specified)
Potency [1]: inactive
Potency [2]: inactive
activity [3]: -56.9%
activity change, negative = inhibition [4]: -2.31% [at 19.1 µM]
activity [5]: -1.53%
